In all, about 11,000 sequences were measured (“log2 fold change”: median about 0.00022, highest 2% from about 0.34 on). The list shows a part of the results.

In this assay the target is GST-SBP-SLBP (stem-loop binding protein) (Homo sapiens, UniProt Q14493 1-270). The assay is described as follows: targeted RNA Bind-n-Seq; RBNS binding buffer: 25 mM Tris pH 7.5, 150 mM KCl, 3 mM MgCl2, 0.1% Tween, 0.5 mg/mL BSA, 1 mM DTT; 27 nM protein, 750 pM RNA pool; temperature not stated; high values mean tight binding. The conditions noted are these: protein: recombinant; tags: N-terminal GST and SBP (pGEX6P1-SBP); structured_RNA. In short, it runs like this:
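The protein, carrying a GST-SBP tag, was produced in Rosetta(DE3) pLysS E. coli, purified on glutathione, and mixed at 27 nM with 750 pM of a designed RNA oligo pool made by T7 transcription in RBNS binding buffer. RNA that bound was reverse transcribed using a barcoded primer of 10 nucleotides, amplified by PCR and sequenced on a MiSeq with 200-cycle paired-end reads. FLASH joined the reads, HISAT2 aligned them, and they were collapsed by barcode before the binding signal was taken as the DEseq binary-logarithm fold change of read counts for each sequence.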
Take “GGUCACGUCUCAAUCAACUCCAAAGAGGGGGGGAAAACCCCUUUGCCCUCAAUAUCAACAGCUCGCAGUCAAG”: the binding signal was found to be 0.359 ± 0.439 log2 fold change.

“GGUCACGUCUCAAUCAACUCUCAAGAGGGGGGGAAAACCCCUUUGCCCUCCAAAUCAACAGCUCGCAGUCAAG”: the binding signal was 0.327 ± 0.445 log2 fold change.

Turning to “GGUCACGUCUCAAUCAACUCCAAAGAGGGGGGGAAAACCCCUUUGCCCUCGAAAUCAACAGCUCGCAGUCAAG”, the binding signal came to 0.347 ± 0.378 log2 fold change.

With “GGUCACGUCUCAAUCAACUCCAAAGAGGGGGGGAAAACCCCUUUGCCCUCCAAUUCAACAGCUCGCAGUCAAG”, the binding signal came out at 0.304 ± 0.412 log2 fold change.

As to “GGUCACGUCUCAAUCAACUCCAAAGAGGGGGGGAAAACCCCUUUGCCCUCAUUCUCAACAGCUCGCAGUCAAG”, the binding signal came out at 0.342 ± 0.438 log2 fold change.

On to “GGUCACGUCUCAAUCAACUCUCUCGAGGGGGGGAAAACCCCUUUGCCCUCAACAUCAACAGCUCGCAGUCAAG”, for which the binding signal was found to be 0.307 ± 0.399 log2 fold change.

As for “GGUCACGUCUCAAUCAACUCUCUCGAGGGGGGGAAAACCCCUUUGCCCUCAAAAUCAACAGCUCGCAGUCAAG”, the binding signal is 0.354 ± 0.38 log2 fold change.

For the sequence “GGUCACGUCUCAAUCAACUCUCUAGAGGGGGGGAAAACCCCUUUGCCCUCAUCCUCAACAGCUCGCAGUCAAG”, the binding signal came to 0.441 ± 0.424 log2 fold change.

In the case of “GGUCACGUCUCAAUCAACUCACAAGAGGGGGGGAAAACCCCUUUGCCCUCAUCCUCAACAGCUCGCAGUCAAG”, the binding signal worked out at 0.34 ± 0.422 log2 fold change.

Turning to “GGUCACGUCUCAAUCAACUCUCUAGAGGGGGGGAAAACCCCUUUGCCCUCGUCAUCAACAGCUCGCAGUCAAG”, the binding signal came out at 0.374 ± 0.381 log2 fold change.

For “GGUCACGUCUCAAUCAACUCUCUAGAGGGGGGGAAAACCCCUUUGCCCUCGAAAUCAACAGCUCGCAGUCAAG”, the binding signal was found to be 0.342 ± 0.443 log2 fold change.

Consider “GGUCACGUCUCAAUCAACUCAUUCGAGGGGGGGAAAACCCCUUUGCCCUCAUCAUCAACAGCUCGCAGUCAAG”, for which the binding signal amounted to 0.363 ± 0.407 log2 fold change.

For the sequence “GGUCACGUCUCAAUCAACUCUCUAGAGGGGGGGAAAACCCCUUUGCCCUCCGUUUCAACAGCUCGCAGUCAAG”, the binding signal came to 0.354 ± 0.438 log2 fold change.

For “GGUCACGUCUCAAUCAACUCCUAAGAGGGGGGGAAAACCCCUUUACCCUCCGCAUCAACAGCUCGCAGUCAAG”, the binding signal is 0.313 ± 0.425 log2 fold change.

With “GGUCACGUCUCAAUCAACUCCUAAGAGGGGGGGAAAACCCCUUUACCCUCGUCCUCAACAGCUCGCAGUCAAG”, the binding signal is 0.382 ± 0.439 log2 fold change.

As to “GGUCACGUCUCAAUCAACUCCUAAGAGGGGGGGAAAACCCCUUUACCCUCACUAUCAACAGCUCGCAGUCAAG”, the binding signal was 0.433 ± 0.43 log2 fold change.

As to “GGUCACGUCUCAAUCAACUCCUAAGAGGGGGGGAAAACCCCUUUACCCUCAAUCUCAACAGCUCGCAGUCAAG”, the binding signal worked out at 0.429 ± 0.444 log2 fold change.

With “GGUCACGUCUCAAUCAACUCUUUAGAGGGGGGGAAAACCCCUUUGCCCUCGAAUUCAACAGCUCGCAGUCAAG”, the binding signal came to 0.388 ± 0.441 log2 fold change.

For “GGUCACGUCUCAAUCAACUCUUUAGAGGGGGGGAAAACCCCUUUGCCCUCAACUUCAACAGCUCGCAGUCAAG”, the binding signal amounted to 0.318 ± 0.415 log2 fold change.

Regarding “GGUCACGUCUCAAUCAACUCUAUAGAGGGGGGGAAAACCCCUUUGCCCUCGAAUUCAACAGCUCGCAGUCAAG”, the binding signal worked out at 0.377 ± 0.432 log2 fold change.

Take “GGUCACGUCUCAAUCAACUCCUUAGAGGGGGGGAAAACCCCUUUGCCCUCGAAUUCAACAGCUCGCAGUCAAG”: the binding signal turned out to be 0.379 ± 0.448 log2 fold change.

For the sequence “GGUCACGUCUCAAUCAACUCUCAAGAGGGGGGGAAAACCCCUUUGCCCUCGUAAUCAACAGCUCGCAGUCAAG”, the binding signal is 0.452 ± 0.411 log2 fold change.

As to “GGUCACGUCUCAAUCAACUCUCACGAGGGGGGGAAAACCCCUUUGCCCUCACUUUCAACAGCUCGCAGUCAAG”, the binding signal amounted to 0.351 ± 0.41 log2 fold change.

Turning to “GGUCACGUCUCAAUCAACUCAAAAGAGGGGGGGAAAACCCCUUUGCCCUCACUUUCAACAGCUCGCAGUCAAG”, the binding signal is 0.573 ± 0.412 log2 fold change.

“GGUCACGUCUCAAUCAACUCAAAAGAGGGGGGGAAAACCCCUUUGCCCUCACAAUCAACAGCUCGCAGUCAAG”: the binding signal came to 0.31 ± 0.383 log2 fold change.

As for “GGUCACGUCUCAAUCAACUCUCACGAGGGGGGGAAAACCCCUUUGCCCUCAAUUUCAACAGCUCGCAGUCAAG”, the binding signal amounted to 0.305 ± 0.454 log2 fold change.

As to “GGUCACGUCUCAAUCAACUCAUAAGAGGGGGGGAAAACCCCUUUGCCCUCAAUCUCAACAGCUCGCAGUCAAG”, the binding signal worked out at 0.373 ± 0.408 log2 fold change.

“GGUCACGUCUCAAUCAACUCACACGAGGGGGGGAAAACCCCUUUGCCCUCAACAUCAACAGCUCGCAGUCAAG”: the binding signal was 0.529 ± 0.425 log2 fold change.

As to “GGUCACGUCUCAAUCAACUCUCAAGAGGGGGGGAAAACCCCUUUGCCCUCAACAUCAACAGCUCGCAGUCAAG”, the binding signal came out at 0.531 ± 0.415 log2 fold change.

For the sequence “GGUCACGUCUCAAUCAACUCUCAAGAGGGGGGGAAAACCCCUUUGCCCUCCAUGUCAACAGCUCGCAGUCAAG”, the binding signal is 0.411 ± 0.415 log2 fold change.

In the case of “GGUCACGUCUCAAUCAACUCUCAAGAGGGGGGGAAAACCCCUUUGCCCUCACUUUCAACAGCUCGCAGUCAAG”, the binding signal was 0.453 ± 0.436 log2 fold change.

In the case of “GGUCACGUCUCAAUCAACUCCUAAGAGGGGGGGAAAACCCCUUUGCCCUCAUUCUCAACAGCUCGCAGUCAAG”, the binding signal turned out to be 0.335 ± 0.447 log2 fold change.

Take “GGUCACGUCUCAAUCAACUCCUAAGAGGGGGGGAAAACCCCUUUGCCCUCACUUUCAACAGCUCGCAGUCAAG”: the binding signal worked out at 0.38 ± 0.429 log2 fold change.

In the case of “GGUCACGUCUCAAUCAACUCUAAAGAGGGGGGGAAAACCCCUUUGCCCUCACUUUCAACAGCUCGCAGUCAAG”, the binding signal worked out at 0.415 ± 0.443 log2 fold change.

“GGUCACGUCUCAAUCAACUCUAAAGAGGGGGGGAAAACCCCUUUGCCCUCACUAUCAACAGCUCGCAGUCAAG”: the binding signal came to 0.331 ± 0.434 log2 fold change.

For the sequence “GGUCACGUCUCAAUCAACUCCUAAGAGGGGGGGAAAACCCCUUUGCCCUCACCGUCAACAGCUCGCAGUCAAG”, the binding signal was 0.325 ± 0.438 log2 fold change.

With “GGUCACGUCUCAAUCAACUCAAUCGAGGGGGGGAAAACCCCUUUGCCCUCACUUUCAACAGCUCGCAGUCAAG”, the binding signal worked out at 0.594 ± 0.435 log2 fold change.

For “GGUCACGUCUCAAUCAACUCCAUAGAGGGGGGGAAAACCCCUUUACCCUCACAUUCAACAGCUCGCAGUCAAG”, the binding signal came out at 0.32 ± 0.406 log2 fold change.

On to “GGUCACGUCUCAAUCAACUCACAAGAGGGGGGGAAAACCCCUUUACCCUCGAUAUCAACAGCUCGCAGUCAAG”, for which the binding signal is 0.383 ± 0.425 log2 fold change.

As to “GGUCACGUCUCAAUCAACUCAAUAGAGGGGGGGAAAACCCCUUUACCCUCCACCUCAACAGCUCGCAGUCAAG”, the binding signal worked out at 0.349 ± 0.417 log2 fold change.

As to “GGUCACGUCUCAAUCAACUCCUCAGAGGGGGGGAAAACCCCUUUACCCUCCACCUCAACAGCUCGCAGUCAAG”, the binding signal amounted to 0.326 ± 0.442 log2 fold change.

In the case of “GGUCACGUCUCAAUCAACUCCAUAGAGGGGGGGAAAACCCCUUUACCCUCACACUCAACAGCUCGCAGUCAAG”, the binding signal was 0.698 ± 0.433 log2 fold change.

On to “GGUCACGUCUCAAUCAACUCAAUAGAGGGGGGGAAAACCCCUUUACCCUCCAUAUCAACAGCUCGCAGUCAAG”, for which the binding signal amounted to 0.379 ± 0.407 log2 fold change.

Take “GGUCACGUCUCAAUCAACUCAAUAGAGGGGGGGAAAACCCCUUUACCCUCGAUAUCAACAGCUCGCAGUCAAG”: the binding signal was 0.435 ± 0.406 log2 fold change.

In the case of “GGUCACGUCUCAAUCAACUCCCCAGAGGGGGGGAAAACCCCUUUACCCUCCAUAUCAACAGCUCGCAGUCAAG”, the binding signal came out at 0.573 ± 0.413 log2 fold change.

Take “GGUCACGUCUCAAUCAACUCUUUAGAGGGGGGGAAAACCCCUUUACCCUCGAUAUCAACAGCUCGCAGUCAAG”: the binding signal amounted to 0.336 ± 0.435 log2 fold change.

Turning to “GGUCACGUCUCAAUCAACUCCCCAGAGGGGGGGAAAACCCCUUUACCCUCCAUCUCAACAGCUCGCAGUCAAG”, the binding signal turned out to be 0.313 ± 0.439 log2 fold change.

The values above are taken from paper PMC5892938, “SARNAclust: Semi-automatic detection of RNA protein binding motifs from immunoprecipitation data”.
